High-throughput results as filed in PubChem.
Hits are enriched below; roughly 7% of the tested compounds scored in any of these assays.
DRD3 agonist – qHTS of D3 Dopamine Receptor Agonist: qHTS; D(3) dopamine receptor (Homo sapiens), P35462; D3R DiscoveRx beta-arrestin cells, luminescence, 90 min; max activation, %; hit rate 0.58% among 410,000; AID 652048, 2013; in the data active means max activation above about 30%; further: 0% is about no effect
Target sequence (P35462 whole entry, looked up): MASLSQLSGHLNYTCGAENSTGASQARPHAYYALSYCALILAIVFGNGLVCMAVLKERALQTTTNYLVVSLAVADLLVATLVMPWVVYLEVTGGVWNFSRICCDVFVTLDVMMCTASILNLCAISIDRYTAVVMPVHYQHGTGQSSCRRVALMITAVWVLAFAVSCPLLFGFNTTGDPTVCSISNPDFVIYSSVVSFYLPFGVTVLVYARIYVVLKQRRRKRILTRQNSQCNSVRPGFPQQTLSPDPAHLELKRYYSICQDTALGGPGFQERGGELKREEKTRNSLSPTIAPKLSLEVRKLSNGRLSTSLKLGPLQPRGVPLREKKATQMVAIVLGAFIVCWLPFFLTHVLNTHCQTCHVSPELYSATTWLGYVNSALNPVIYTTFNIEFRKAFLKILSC
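Agonist mode: compounds and dopamine controls were applied to plated cells for 90 min at 37 degrees C after an overnight attachment at 1500 cells/well. Luminescent read-out followed 30 - 60 minutes at room temperature with DiscoveRx detection reagent.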
ATXN viability – Viability Counterscreen for Primary qHTS for Inhibitors of ATXN expression | S2 cells (HEK-293 line with an ATXN2-luciferase reporter) viability, CellTiter-Fluor protease fluorescence, 24 h | Potency, µM (series often up to 56.7 µM), hits mostly cytotoxic | hit rate 0.49% among 400,000; further: potency means the concentration at half of the fitted maximal effect; nearly all actives have a fitted effect of over 40% in size
Integrin act MD – qHTS for Activators of Integrin-Mediated Alleviation for Muscular Dystrophy | alpha7betagal myoblasts, beta-gal FDG fluorescence, 48 h | Potency, µM (top dose mostly 38.3 µM), inactives show top-dose activation, usual class: activators | hit rate 0.064% among 350,000 | AID 624291, 2012;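 further: potency means the concentration at half of the fitted maximal effect; 100% = response of the positive control SU9516; nearly all actives have a fitted effect of over 60% in size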
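Alpha7betagal+/- myoblasts (passage 13) were plated 16-24 hr, then exposed to compounds (1:260 dilution of DMSO stock) for 48 hours at 37C. After MPER lysis, β-galactosidase reporter activity was read as FDG fluorescence (ex 480/em 540) after 30 minutes.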
ATXN2 expr inh – Primary qHTS for Inhibitors of ATXN expression | hit rate 0.72% among 360,000 | HEK-293 ATXN2-luciferase reporter, luminescence, 24 h | AID 1745845, 2022 | Potency, µM (doses to about 57 µM), inactives show at the highest dose activity change, negative = inhibition, most hits filed as inhibitors; further: potency means the concentration at half of the fitted maximal effect; on the % scale 0 is the no-effect control and ±100 the full control effect; nearly all actives have a fitted effect of over 55% in size
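qHTS (up to 57 uM final) was run with 24 h compound exposure of reporter cells at 37 °C. Each well was multiplexed: SteadyGlo luminescence measured ATXN2-luciferase expression after a fluorogenic Gly-Phe-AFC viability readout (25 uM final).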
IL1B secr inh – qHTS for Inhibitors of Inflammasome Signaling: IL-1-beta AlphaLISA Primary Screen; activity change, % at 57.5 µM; hit rate 4.7% among 360,000; AID 743279, 2014; THP-1 LPS/ATP IL-1B secretion, AlphaLISA, 16 h; active compounds read low; in the data active means activity change below about -50%; inconclusive means mostly about -30% to -49%; further: on the % scale 0 is the no-effect control and ±100 the full control effect
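Secreted IL-1B measured by AlphaLISA bead assay after 16 h compound exposure of THP-1 cells; compounds (final up to 57.5 uM) added 1 h before LPS (250 ng/mL) and ATP (1.25 mM) stimulation; lower signal means less secretion.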
DRD3 antagonist – qHTS of D3 Dopamine Receptor Antagonist: qHTS | D(3) dopamine receptor (Homo sapiens), P35462 | D3R cells, DiscoveRx beta-arrestin luminescence, antagonist mode; active compounds read low | max response, negative = inhibition, % | hit rate 2.5% among 360,000; in the data active means max response below about -50%; inconclusive means no clear call, values can overlap the other calls; further: on the % scale 0 is the no-effect control and ±100 the full control effect
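Cells plated overnight at 1500 cells/well, then exposed to library compounds with dopamine controls for 90 minutes at 37 degrees C. DiscoveRx reagent added for 30–60 minutes at room temperature; luminescence read, quantitative HTS format.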
* hit, by the source's call; i = inactive; u = inconclusive; x = not tested or not shown; [ ] = another dose, or the depositor's remark. Unless noted, the call rests on the fitted dose curve; in most records, active means well fitted curve in the direction sought with a large enough effect; inconclusive means small, poorly fitted or top-dose-only effect, or another doubt; inactive means no such curve, though single readings can be large; an effect the other way counts as inactive or inconclusive.

SMILES	DRD3 agonist	ATXN viability	Integrin act MD	ATXN2 expr inh	IL1B secr inh	DRD3 antagonist
COc1cccc(-c2nn(C)c3sc(C(=O)NCCCN(C)Cc4ccccc4)cc23)c1	-15.9	u	-56.4%	28.2µM*	-78.8*	-53.3*
CCCOc1cccc(C2C(C(=O)c3ccc(C)o3)=C(O)C(=O)N2CCN2CCOCC2)c1 (centres undefined)	0.8	i	0.0%	0.2%	19.4	-4.4
COC(=O)c1ccccc1COc1cccn2c(N(C)CC3CC3)c(C)nc12	-9.1	u	x	-23.9%	-13.0	-5.0
Cc1[nH]c(=O)[nH]c1C(=O)CCCCC(=O)O	-1.2	u	-4.3%	16.8%	-94.9*	-4.7
CC(C)/C=C1\CC/C(=C\c2cccnc2)C1=O	-15.3	i	-28.1%	x	-9.8	-2.1
Cc1cc(C)n2c(SCCN3C(=O)c4ccccc4C3=O)nnc2n1	-1.1	i	1.4%	8.9%	14.4	-8.0
Cc1ccccc1NC(=O)CSc1nnc2ccc(-c3ccccn3)nn12	1.0	i	23.2%	2.5%	-1.5	29.3
Clc1ccccc1C1Nc2cccc3cccc(c23)N1	0.1	u	25.8%	x	2.4	-18.6
O=C(Cn1ncc(Cl)c(Cl)c1=O)N1CCOCC1	1.6	x	-21.3%	u	-99.0*	-3.9
O=C(CC1NCCc2ccccc21)Nc1ccc(Cl)cc1 (centres undefined)	-13.1	i	-60.6%	u	-22.4	-87.2*
Cc1cc(Cl)c(S(=O)(=O)N2CCSCC2)cc1OCC(=O)NC1CCCCC1	-0.5	i	-11.6%[7.66 µM]	-29.9%	-53.6*	39.1
N#Cc1c(-c2ccccc2)nc(-c2ccccc2)nc1N1CCOCC1	-12.3	i	-13.4%	3.1%	u	44.3
COc1ccc(C(=O)CN(Cc2ccccc2)C2=NCCS2)cc1	-37.8	i	7.9%	-11.5%	-23.2	0.0
COc1ccc(C(=O)Nc2cccc([N+](=O)[O-])c2)cc1Br	-1.9	u	23.8%	-30.6%	16.2	-4.9
CC(=O)c1ccc(N2CCN(C(=O)C3CCN(S(=O)(=O)c4ccc(Br)s4)CC3)CC2)cc1	5.8	i	x	u	x	x
Cc1cc2oc(=O)cc(C)c2cc1NC(=O)CCC(=O)O	-0.5	i	6.8%	0.0%	23.2	-8.2
CC(C)c1ccc(NC(=O)CN2C(=O)COc3ccc(S(=O)(=O)Nc4ccccc4)cc32)cc1	-16.8	i	x	7.3%	x	x
CCN1CCN(c2nc(-c3ccccc3)nc3ccccc23)CC1	-9.3	i	-21.2%	-22.1%	-64.6*	u
COc1cc(NC(=O)CN2CCN(c3ccccc3F)CC2)c(C)cc1[N+](=O)[O-]	-0.1	i	17.6%	7.6%	36.3	1.3
C[C@H](CO)N1C[C@H](C)[C@@H](CN(C)C(=O)Nc2ccc(C(F)(F)F)cc2)Oc2ccc(NS(=O)(=O)c3cccs3)cc2C1=O	30.1*	u	19.4%	-17.5%	-7.5	12.0
Cc1cc(C)c2c(N)c(C(=O)Nc3ncc(C)s3)sc2n1	-9.6	i	17.7%	2.51µM*	-19.4	15.3
COc1ccccc1Nc1c2c(nc3ccc(NC(=O)c4cccc(OC)c4OC)cc13)CCCC2	53.6*	x	x	x	x	x
CC(=O)c1cccc(NC(=O)c2cc3nc(-c4ccc(Br)cc4)cc(C(F)(F)F)n3n2)c1	-15.9	x	x	x	x	x
CC1CCCN(C(=O)COC(=O)Cc2ccc(Cl)cc2)C1 (centres undefined)	-12.9	i	16.2%	-7.3%	-0.4	7.2
CCOc1ccc2c(ccc(/C=C/c3cc(C)c4cccnc4c3O)[n+]2C)c1	-10.9	7.52µM*	0.0%	u	u	u
Cc1nc2c(OCc3ccc(C(F)(F)F)cc3)cccn2c1N(C)CC1CC1	-27.7	22.4µM*	x	35.5µM*	-19.1	-98.6*
OC(c1cccc(Cl)c1)c1ncc(-c2ccc(Oc3ccccc3)cc2)[nH]1 (centres undefined)	1.7	x	x	u	-51.6*	24.1
